An excerpt weighted towards active compounds, which were near 7.8% of everything screened.
Vaccinia Venus – vaccinia inhibition (Venus reporter); Vaccinia virus Venus reporter expression, fluorescence; hit rate 0.46% among 330,000; Potency, µM (titrated, usually from 36.5 µM), for the others: at the highest dose activity change, negative = inhibition, usual class: inhibitors; calls by dose curve; tested in A549 cells; further: potency means the concentration at half of the fitted maximal effect; nearly all actives have a fitted effect of over 30% in size
VACV mCherry inh – inhibitors of vaccinia virus infection (mCherry reporter signal); Vaccinia virus mCherry reporter infection, fluorescence; Potency, µM (series often up to 36.5 µM), for inactives: top-dose activity change, negative = inhibition, usual class: inhibitors; hit rate 0.63% among 310,000; AID 720579; calls by dose curve; tested in A549 cells; further: potency means the concentration at half of the fitted maximal effect; nearly all actives have a fitted effect of over 35% in size
Lassa entry inh – blocks Lassa virus binding to or entry into cells; Lassa virus pseudotype entry inhibition, cell reporter; Potency, µM (highest dose often 37.9 µM), inactives show top-dose activity change, negative = inhibition, hits mostly inhibitors; hit rate 1.2% among 300,000; AID 540256; calls by dose curve; tested in HEK293 cells; further: potency means the concentration at half of the fitted maximal effect; nearly all actives have a fitted effect of over 50% in size
MARV entry inh – inhibitors of Marburg virus binding or cell entry | Marburg virus pseudotyped entry inhibition, cell reporter | Potency, µM (series often up to 37.8 µM), inactives show at the top dose activity change, negative = inhibition, usual class: inhibitors | hit rate 1.8% among 300,000; calls by dose curve; tested in HEK293 cells; further: potency means the concentration at half of the fitted maximal effect
HCMV inh – human cytomegalovirus inhibition; HFF cells, HCMV-luciferase reporter, 72 h; stronger effect = lower value; activity change, negative = inhibition, % at 57.5 µM; hit rate 4.5% among 410,000; AID 1259415; in the data active means activity change below about -60%; inconclusive means no clear call, values can overlap the other calls; inactive means above about -39%
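HFF cells seeded 16 h at 37C, treated with compounds, infected with luciferase-reporter HCMV at MOI 1 PFU/cell; luciferase read at 72 h post infection, normalized to buffer-only and Salinomycin controls.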
HCV inhibitor – inhibitors of hepatitis C virus infection; Potency, µM (titrated, usually from 41.8 µM), for inactives: top-dose activity change, negative = inhibition, hits mostly inhibitors; Huh7.5.1 HCVcc-Cre infection, luciferase reporter, 44 h; hit rate 3.4% among 340,000; AID 651820; active means well fitted inhibition curve with a large enough effect; inconclusive means small, poorly fitted or top-dose-only effect, or another doubt; inactive means no such curve, though single readings can be large or run the other way; further: potency means the concentration at half of the fitted maximal effect
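After 44 h co-culture of compound, cells and HCVcc-Cre (~0.5 moi), substrate is added for 15 min at room temperature and luciferase measured over 15 sec. Cells were seeded at 1,000/well and pre-cultured 4 h.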
Starred values were filed as active, the others as inactive; ! = not active in a repeat; [ ] = dose if it differs, or a comment. On the % scale 0 is the no-effect control and ±100 the full control effect.

`Cc1cc(C)c2nccc(C)c2c1` gave Vaccinia Venus -9% and VACV mCherry inh -12%.
FC(F)(F)c1cccc(CNC(=S)Nc2ccccc2)c1 was read as Vaccinia Venus -8%, VACV mCherry inh inactive, Lassa entry inh 0%, MARV entry inh -17%[46.1 µM], HCMV inh -72* and HCV inhibitor -4%.
For CCN(CC)c1ccc(-c2nc3cnccc3n2C)cc1 the results were Vaccinia Venus -5%, Lassa entry inh -25%, MARV entry inh inconclusive, HCMV inh 11 and HCV inhibitor 11µM*.
Screening COc1ccc2cc(/C=N/NC(=O)c3ccc(CN(c4cccc(Cl)c4Cl)S(C)(=O)=O)cc3)c(Cl)nc2c1 returned Vaccinia Venus -14%, VACV mCherry inh inactive, Lassa entry inh inconclusive, MARV entry inh 0.56µM*, HCMV inh 37 and HCV inhibitor -16%.
`CC(=O)c1c(C)[nH]c(C(=O)NCc2ccccc2Cl)c1C` gave Lassa entry inh 5%, MARV entry inh -7%, HCMV inh -9 and HCV inhibitor 13µM*.
For CN(C)CCN(CC1CCCN(Cc2ccccc2F)C1)C(=O)c1ccc(Cl)cc1 (stereo not given) the results were Vaccinia Venus -9%, VACV mCherry inh inconclusive, Lassa entry inh inconclusive, MARV entry inh 8.9µM*, HCMV inh -4 and HCV inhibitor inconclusive.
`Cc1cc(C(=O)COC(=O)c2ccc3c(c2)OCO3)c(C)n1Cc1cccs1` gave Lassa entry inh inconclusive, MARV entry inh -26%, HCMV inh -19 and HCV inhibitor -8%.
`Cc1cccc(NC(=S)N/N=C2\CC(C)(C)Oc3ccc(O)cc32)c1` gave Vaccinia Venus -26%, VACV mCherry inh inconclusive, Lassa entry inh -9%[46.1 µM], MARV entry inh 4.5µM*, HCMV inh -16 and HCV inhibitor inconclusive.
Screening Fc1ccccc1-c1csc(=Nc2cccnc2)n1CCCn1ccnc1 returned Vaccinia Venus -21%, VACV mCherry inh -10%, Lassa entry inh -25%, MARV entry inh inconclusive, HCMV inh -90* and HCV inhibitor 22µM*.
CN(C)S(=O)(=O)Oc1ccc(Cl)cc1C(=O)Nc1cccc(C(F)(F)F)c1 was read as Lassa entry inh -7%, MARV entry inh -19%, HCMV inh 146 and HCV inhibitor 11µM*.
`CCOC(=O)c1ccc(NC(=O)Nc2nncs2)cc1` gave Vaccinia Venus inconclusive, VACV mCherry inh inconclusive and HCMV inh -75*.
For O=C(N/N=C/c1ccccc1O)NC12CC3CC(CC(C3)C1)C2 the results were Vaccinia Venus -26%, VACV mCherry inh inconclusive, Lassa entry inh inconclusive, MARV entry inh inconclusive, HCMV inh -30 and HCV inhibitor -19%.
For COc1cccc(NC(=O)CSc2nc(-c3ccccc3Cl)nc3c2Cc2c(CO)cnc(C)c2O3)c1 the results were Vaccinia Venus -20%, VACV mCherry inh -11%, Lassa entry inh -9%[46.1 µM] and HCMV inh 14.
For Brc1ccc(CNCCCSc2nnnn2-c2ccccc2)cc1 the results were Vaccinia Venus -6%, VACV mCherry inh -5%, Lassa entry inh 23%[46.1 µM], MARV entry inh 6%[46.1 µM] and HCMV inh 67.
COC(=O)CSc1nnnn1-c1ccccc1 was read as Vaccinia Venus 20%, Lassa entry inh -3%, MARV entry inh inconclusive, HCMV inh -4 and HCV inhibitor 8%.
For O=C(Nc1cc(Oc2ccc(Cl)cc2)cc([N+](=O)[O-])c1)c1ccco1 the results were Vaccinia Venus -26%, VACV mCherry inh -28%, Lassa entry inh -6%, MARV entry inh inconclusive, HCMV inh -3 and HCV inhibitor 10µM*.
For N#Cc1c(Cl)nc2c(c1C#N)CCCC2 the results were Vaccinia Venus -20%, VACV mCherry inh -7%, Lassa entry inh 9%, MARV entry inh 16%, HCMV inh -75* and HCV inhibitor -20%.
`Cc1oc(-c2ccc(Cl)cc2)nc1CN1CCC(C(=O)NCCCN2CCOCC2)CC1` gave Lassa entry inh inconclusive, MARV entry inh 13µM*, HCMV inh 96 and HCV inhibitor 8.9µM*.
`C[C@H]1CCC/C=C/[C@@H]2C[C@H](O)C[C@H]2[C@H](O)[C@H](S(=O)c2ccc(O)cc2)CC(=O)O1` (stereo not given in full) gave Vaccinia Venus inconclusive, VACV mCherry inh inconclusive, Lassa entry inh 1.3µM*, MARV entry inh inconclusive, HCMV inh -99* and HCV inhibitor 0.56µM*.
For CCOc1ccccc1OCC(=O)OCC(=O)Nc1ncc(Cl)cc1Cl the results were Vaccinia Venus -10%, VACV mCherry inh inactive[1.46 µM], Lassa entry inh 8%, MARV entry inh 11%, HCMV inh -72* and HCV inhibitor 20%.
Screening CCC(=O)n1nc(-c2ccccc2)nc1SCC(=O)Nc1ccc(C)cc1 returned Lassa entry inh -5%, MARV entry inh 2%, HCMV inh 17 and HCV inhibitor -8%.
`Nc1cccc(-c2nc3ncccc3o2)c1` gave Vaccinia Venus -1%, VACV mCherry inh -6%, Lassa entry inh inconclusive, MARV entry inh 8%, HCMV inh 62 and HCV inhibitor 10%.
Screening C[C@@H](CN1CCC(Cc2ccccc2)CC1)[C@@H](O)c1ccc(O)cc1 returned Vaccinia Venus -15%, VACV mCherry inh -1%, Lassa entry inh inconclusive, MARV entry inh inconclusive, HCMV inh 80 and HCV inhibitor inconclusive.
Screening Cc1ccc(OC[C@H](O)CNS(=O)(=O)c2ccccc2C(=O)O)cc1 returned MARV entry inh 2%[46.1 µM].
Cn1cc(C(=O)Nc2ccc(C#N)cc2)c2ccccc2c1=O was read as Vaccinia Venus 0%, VACV mCherry inh 14%, Lassa entry inh 11%, MARV entry inh inconclusive, HCMV inh -67*! and HCV inhibitor -8%.
For O=C(/C=C/c1cn(-c2ccccc2)nc1-c1cccnc1)c1ccco1 the results were Vaccinia Venus inconclusive, VACV mCherry inh -29%, Lassa entry inh 10µM*, MARV entry inh inconclusive, HCMV inh -99* and HCV inhibitor inconclusive.
`COc1ccc(C2C(C#N)=C3NC(=O)c4c(sc5c4CCCCC5)N3C3=C2C(=O)CC(C)(C)C3)cc1` (stereo not given) gave Lassa entry inh 23µM*, MARV entry inh inconclusive, HCMV inh -4 and HCV inhibitor inconclusive.
For CCCc1c(-c2cccc(F)c2)ncn1Cc1ccccc1OC the results were Vaccinia Venus -4%, VACV mCherry inh -6% and HCMV inh -16.
Screening CC(C)(C)n1nnnc1C(c1cccs1)N(Cc1ccccc1)Cc1cccnc1 (stereo not given) returned Vaccinia Venus -19%, VACV mCherry inh 0%[1.46 µM], Lassa entry inh 3%, MARV entry inh -7%, HCMV inh -39 and HCV inhibitor -2%.
Cc1nc(-c2c(-c3ccc(O)cc3O)noc2C(F)(F)F)cs1 was read as Vaccinia Venus inconclusive, Lassa entry inh inconclusive, MARV entry inh inconclusive, HCMV inh -67* and HCV inhibitor inconclusive.
COc1ccc(-c2nc3ccc(NS(C)(=O)=O)cc3o2)cc1 was read as Vaccinia Venus 8%, VACV mCherry inh 7%, Lassa entry inh inconclusive, MARV entry inh inconclusive and HCMV inh 90.
